From PubChem BioAssay (NCATS)
Inconclusive results are not listed. Calls of active or inactive are those of the source. Unless noted, the call rests on the fitted dose curve; in most records, active means well fitted curve in either direction with a large enough effect (not every such curve was filed as active); inconclusive means small, poorly fitted or top-dose-only effect, or another doubt; inactive means flat fitted curve, though single readings scatter.

Tests used:
[1] = AP1 Signaling Pathway (AID 357);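 further: ME-180 reporter cells stimulated with EGF at its EC50 level; on the % scale 0 is the no-effect control and ±100 the full control effect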
Summary of the method: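 Beta-lactamase reporter under AP-1 response element, ME-180 background. Stimulus: EC50 EGF. Compound exposure 5 h, 37 °C. Detection: CCF4, 2.5 h RT, 460/530 nm. Values: AC50 from titration.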

[2] = biological target: Cytochrome P450 1A2 (Homo sapiens) (UniProt P05177); test: p450-cyp1a2 (AID 410; calls by dose curve; further: potency means the concentration at half of the fitted maximal effect;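 on activity change, negative = inhibition: -100% = full effect of reference inhibitor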)
Summary of the method: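 Inhibition was calculated relative to 57 uM furafylline (full inhibition). The reaction used human CYP1A2 at 20nM with Luciferin-ME at its Km, 100uM, driven by an NADPH-regenerating system for 60 min at room temperature.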

[3] = NFAT Signaling Pathway (AID 444); conditions: Jurkat NFAT-bla M1, carbachol, beta-lactamase ratio, 5 h; at 17.2 µM (top of the series) unless noted;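 further: carbachol stimulus at about its EC50 of 1 µM final; on the % scale 0 is the no-effect control and ±100 the full control effect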
Summary of the method: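 Jurkat cells with NFAT-driven β-lactamase reporter and co-expressed M1 receptor, stimulated with carbachol (final 1 uM, ~EC50), compound titration, 5 h at 37 °C. CCF4 loaded 1 h at RT; 460/530 nm ratio gave %activity and AC50.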

[4] = Stat Signaling Pathway (AID 446);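 further: ME-180 cervical cancer cells given 40 pM IL-6 alongside compound; SIE-controlled beta-lactamase reporter measured as 460/530 nm FRET emission ratio; on the % scale 0 is the no-effect control and ±100 the full control effect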
Summary of the method: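 ME-180 cells carrying a SIE-driven beta-lactamase reporter are stimulated with 40 pM IL-6 for 5 h at 37C in the presence of compound. The 460/530 nm FRET substrate ratio is read after 2.5 h at RT. Data are normalised to 300 pM IL-6 and to 125 nM JAK inhibitor controls.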

[5] = biological target: Glucocorticoid receptor (Homo sapiens) (UniProt P04150); test: GR-EFC Redistribution (AID 451; calls by dose curve; further: potency means the concentration at half of the fitted maximal effect); conditions: CHO-K1 GR-EFC translocation, beta-gal luminescence, 2 h
Summary of the method: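 CHO-K1 cells expressing nuclear EA and GR-ED fragments of b-gal; compounds titrated up to 46 uM final, 2 h at 37 C. GR nuclear translocation read as complemented b-gal luminescence after 1 h RT detection.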

[6] = biological target: Mitogen-activated protein kinase 10 (Mus musculus) (UniProt Q61831); test: JNK3 AlphaScreen Assay (AID 530);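 further: kinase came from lysate of stimulated human HepG2 cells; signal reports phosphorylation of biotinylated GST-cJun 1-79 at Ser73 with 10 µM ATP; on the % scale 0 is the no-effect control and ±100 the full control effect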
Summary of the method: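 qHTS format: compounds tested as titrations against IL-1beta/TNF-alpha-activated HepG2 lysate JNK3 with biotin-GST-cJun substrate and 10 uM ATP at room temperature. Loss of anti-phospho-cJun AlphaScreen signal indicates inhibition.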

[7] = biological target: 3',5'-cyclic-AMP phosphodiesterase 4B (Homo sapiens) (UniProt Q07343); test: qHTS Assay for Inhibitors of PDE-IV (AID 607; active means well fitted activation curve with a large enough effect in the main read-out, with a control signal flat, not every such curve was filed as active; further: % of control where 0% means no effect)
Summary of the method: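 HEK293 ACTOne cells with CNG channel (1000/well), endogenous PDE4; membrane potential dye, compounds up to 22.9 uM final. Fluorescence Ex 535/Em 590; RO 20-1724 (100 uM final) as reference.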

[8] = qHTS Assay for Lipid Storage Modulators (AID 1519; calls by dose curve); conditions: Drosophila S3 cells, BODIPY lipid droplet/cell ratio, laser cytometry, cells loaded with oleic acid; for activity change, negative = inhibition: at 25.7 µM (top of the series)
Summary of the method: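 Cells seeded at 5,000 per well were treated with compounds over a concentration series and loaded with oleic acid (400 uM, as added). Lipid droplet fluorescence (488 nm excitation, 500-530 nm channel) was read by laser-scanning cytometry and normalized to 20 uM Triacsin C.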

[9] = biological target: Ubiquitin carboxyl-terminal hydrolase 1 (Homo sapiens) (UniProt O94782); test: Inhibitors of USP1/UAF1: Pilot qHTS (AID 504865; active means well fitted inhibition curve with a large enough effect;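 further: rhodamine fluorescence freed from ubiquitin-rhodamine substrate followed over time; top concentration of the series differs between compounds; on the % scale 0 is the no-effect control and ±100 the full control effect; nearly all actives have a fitted effect of over 35% in size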)
Summary of the method: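 USP1/UAF1 complex (1nM) preincubated with compound 15 min at room temperature, then Ub-Rho substrate (150nM final) added. Fluorescence read kinetically at 480/540 nm, 6 reads every 60 seconds. Buffer: 50mM HEPES pH 7.8, 0.5mM EDTA, 0.1 mg/ml BSA, 1mM TCEP, 0.01% Tween-20.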

[10] = biological target: Glucocorticoid receptor (Homo sapiens) (UniProt P04150); test: GR-GFP Redistribution (AID 450;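 active means compounds whose dose series gives a full or clear partial fitted curve of increased nuclear translocation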; further: potency means the concentration at half of the fitted maximal effect); conditions: U2OS GR-GFP nuclear translocation, laser cytometry, 2 h
[11] = measured here: cell count channel max response
[12] = measured here: lipid channel max response

Sequence of Cytochrome P450 1A2 (Homo sapiens) (P05177 whole entry, looked up): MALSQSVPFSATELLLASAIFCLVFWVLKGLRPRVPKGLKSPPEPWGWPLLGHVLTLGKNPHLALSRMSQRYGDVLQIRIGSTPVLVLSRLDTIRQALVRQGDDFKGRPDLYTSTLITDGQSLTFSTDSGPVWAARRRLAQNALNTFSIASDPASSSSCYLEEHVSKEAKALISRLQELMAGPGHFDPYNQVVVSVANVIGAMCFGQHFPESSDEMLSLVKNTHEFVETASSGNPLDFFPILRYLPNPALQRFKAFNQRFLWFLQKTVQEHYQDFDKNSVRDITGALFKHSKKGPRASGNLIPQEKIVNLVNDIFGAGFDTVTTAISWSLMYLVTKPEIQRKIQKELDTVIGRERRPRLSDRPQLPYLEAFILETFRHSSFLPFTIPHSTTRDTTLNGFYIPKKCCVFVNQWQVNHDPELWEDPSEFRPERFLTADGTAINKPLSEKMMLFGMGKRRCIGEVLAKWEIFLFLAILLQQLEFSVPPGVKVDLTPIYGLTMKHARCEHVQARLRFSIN
Sequence of 3',5'-cyclic-AMP phosphodiesterase 4B (Homo sapiens) (Q07343 whole entry, looked up): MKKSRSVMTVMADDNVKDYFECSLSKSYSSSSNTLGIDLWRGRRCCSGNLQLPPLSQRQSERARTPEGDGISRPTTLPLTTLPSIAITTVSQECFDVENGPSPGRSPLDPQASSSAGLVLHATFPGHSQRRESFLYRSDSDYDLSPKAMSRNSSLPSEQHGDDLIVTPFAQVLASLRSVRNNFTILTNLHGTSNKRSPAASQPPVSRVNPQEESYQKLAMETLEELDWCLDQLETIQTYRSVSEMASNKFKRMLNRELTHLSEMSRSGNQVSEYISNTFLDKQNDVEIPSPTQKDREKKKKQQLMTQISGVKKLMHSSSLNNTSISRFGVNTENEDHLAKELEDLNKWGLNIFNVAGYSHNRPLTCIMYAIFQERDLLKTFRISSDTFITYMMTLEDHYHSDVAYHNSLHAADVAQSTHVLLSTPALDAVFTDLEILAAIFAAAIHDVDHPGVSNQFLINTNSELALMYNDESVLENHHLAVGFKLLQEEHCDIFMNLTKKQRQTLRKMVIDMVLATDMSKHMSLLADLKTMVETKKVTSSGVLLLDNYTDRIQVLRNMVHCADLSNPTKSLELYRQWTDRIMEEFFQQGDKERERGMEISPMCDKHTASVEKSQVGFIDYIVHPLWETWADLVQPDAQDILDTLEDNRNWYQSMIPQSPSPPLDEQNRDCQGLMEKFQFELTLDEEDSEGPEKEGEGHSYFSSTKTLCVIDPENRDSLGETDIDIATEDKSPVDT
Sequence of Glucocorticoid receptor (Homo sapiens) (P04150 whole entry, looked up, the tested form may be a part): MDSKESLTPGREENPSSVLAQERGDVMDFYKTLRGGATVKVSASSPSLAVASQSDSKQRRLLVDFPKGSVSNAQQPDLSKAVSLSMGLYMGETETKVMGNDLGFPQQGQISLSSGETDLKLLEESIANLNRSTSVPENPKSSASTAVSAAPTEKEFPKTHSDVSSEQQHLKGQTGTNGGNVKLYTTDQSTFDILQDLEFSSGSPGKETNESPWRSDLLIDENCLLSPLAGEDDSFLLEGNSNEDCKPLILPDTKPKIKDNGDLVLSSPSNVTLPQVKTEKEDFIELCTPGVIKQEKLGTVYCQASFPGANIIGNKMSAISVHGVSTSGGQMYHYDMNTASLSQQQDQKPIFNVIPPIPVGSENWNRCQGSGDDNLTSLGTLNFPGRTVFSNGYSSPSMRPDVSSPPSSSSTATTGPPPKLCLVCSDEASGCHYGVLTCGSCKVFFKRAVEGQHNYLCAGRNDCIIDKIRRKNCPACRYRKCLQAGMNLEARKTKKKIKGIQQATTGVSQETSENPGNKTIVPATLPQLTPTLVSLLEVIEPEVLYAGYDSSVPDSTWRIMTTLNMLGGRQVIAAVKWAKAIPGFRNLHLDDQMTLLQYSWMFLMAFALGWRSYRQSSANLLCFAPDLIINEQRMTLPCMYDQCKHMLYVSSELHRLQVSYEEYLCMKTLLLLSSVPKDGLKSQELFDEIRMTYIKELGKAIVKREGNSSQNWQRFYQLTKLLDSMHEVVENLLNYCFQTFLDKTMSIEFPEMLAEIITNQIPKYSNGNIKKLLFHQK
Sequence of Ubiquitin carboxyl-terminal hydrolase 1 (Homo sapiens) (O94782 whole entry, looked up): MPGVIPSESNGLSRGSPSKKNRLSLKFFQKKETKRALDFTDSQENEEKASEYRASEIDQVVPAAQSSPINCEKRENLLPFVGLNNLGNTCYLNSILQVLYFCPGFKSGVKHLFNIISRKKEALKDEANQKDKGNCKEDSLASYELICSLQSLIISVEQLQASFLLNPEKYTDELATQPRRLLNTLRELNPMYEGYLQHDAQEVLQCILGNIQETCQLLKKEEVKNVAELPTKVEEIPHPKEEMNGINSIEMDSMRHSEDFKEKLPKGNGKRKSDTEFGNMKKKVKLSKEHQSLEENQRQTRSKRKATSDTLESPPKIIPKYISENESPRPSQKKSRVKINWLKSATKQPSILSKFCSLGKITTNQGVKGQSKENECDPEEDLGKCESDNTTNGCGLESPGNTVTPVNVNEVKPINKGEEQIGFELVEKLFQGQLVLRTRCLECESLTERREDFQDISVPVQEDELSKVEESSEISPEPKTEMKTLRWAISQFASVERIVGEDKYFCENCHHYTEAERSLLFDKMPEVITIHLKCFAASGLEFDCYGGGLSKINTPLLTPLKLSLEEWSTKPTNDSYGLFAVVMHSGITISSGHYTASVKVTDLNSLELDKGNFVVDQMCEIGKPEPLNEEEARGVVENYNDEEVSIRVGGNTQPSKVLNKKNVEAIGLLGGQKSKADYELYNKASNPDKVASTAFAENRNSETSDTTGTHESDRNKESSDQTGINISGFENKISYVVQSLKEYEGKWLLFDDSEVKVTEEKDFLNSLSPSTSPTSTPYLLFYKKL

Structure (SMILES) | outcome [1] | Potency [2] | activity change, negative = inhibition [3] | outcome [4] | Potency [5] | Potency [6] | outcome [7] | activity change, negative = inhibition [8] | max response [8, 11] | max response [8, 12] | Potency [9] | Potency [10]
O=C(/C=C\c1ccc(O)c(O)c1)O[C@@H]1C[C@](O)(C(=O)O)C[C@@H](O)[C@@H]1O | inactive | inactive | -0.271% (inactive) | inactive | > 20.6 µM (inactive) | inactive | inactive | 2.29% (inactive) | 1.17% | 3.23% | inactive | 
CC(=O)c1cc2ccccc2oc1=O | inactive | 200 nM (active) | -3.16% (inactive) | inactive | > 20.6 µM (inactive) | inactive | inactive | -3.99% (inactive) | -14% | -18.4% | inactive | > 20.6 µM (inactive)
C[N+]1(C)C[C@@H](O)C[C@@H]1C(=O)[O-] | inactive | inactive | -11.1% (inactive) | inactive | > 20.6 µM (inactive) | inactive | inactive | -1.53% (inactive) | -1.48% | -3.42% | inactive | 
CNc1ncnc2c1ncn2[C@@H]1O[C@H](CO)[C@@H](O)[C@@H]1O | inactive | inactive | -5.4% (inactive) | inactive | > 20.6 µM (inactive) | inactive | inactive | -4.48% (inactive) | -18.6% | -24.1% | inactive | > 20.6 µM (inactive)
NC(=O)c1ncn([C@H]2O[C@@H](CO)[C@@H](O)[C@@H]2O)n1 | inactive | inactive | -18.7% (inactive) | inactive | > 20.6 µM (inactive) | inactive | inactive | 1.03% (inactive) | -8.81% | -7.48% | inactive | > 20.6 µM (inactive)
CO[C@H]1C=CO[C@]2(C)Oc3c(C)c(O)c4c(O)c(c5c(c4c3C2=O)NC2(CCN(CC(C)C)CC2)N=5)=NC(=O)C(C)=CC=C[C@@H](C)[C@@H](O)[C@@H](C)[C@@H](O)[C@@H](C)[C@@H](OC(C)=O)[C@@H]1C | inactive | inactive | -15% (inactive) | inactive | > 20.6 µM (inactive) |  | inactive | -0.285% (inactive) | -3.75% | -1.31% |  | > 20.6 µM (inactive)
C#C[C@]1(O)CC[C@@H]2[C@H]3CCc4cc(OC)ccc4[C@@H]3CC[C@@]21C | inactive | 501 nM (active) | -23.4% (inactive) | inactive | > 20.6 µM (inactive) | inactive | inactive | -2.31% (inactive) | -15.5% | -16.7% | inactive | > 20.6 µM (inactive)
O=C(O)c1cc2ccccc2c(Cc2cc3ccccc3c(C(=O)O)c2O)c1O (tested in a mixture with another compound) | inactive | inactive | -23% (inactive) | inactive | > 20.6 µM (inactive) | inactive | inactive | 1.36% (inactive) | -8.55% | -4.55% |  | > 20.6 µM (inactive)
